ChEMBL document CHEMBL3988442, “University of Dundee, Small-Polar-MMV Screening Library” (2021)

Target: AMP-activated protein kinase, AMPK (Homo sapiens) (UniProt P54646+O43741+P54619+Q9UGJ0+Q9Y478+Q13131+Q9UGI9)
Assay: AMP-dependent Kinase enzyme assay. An in vitro enzyme assay that detects ADP turnover that is directly proportional to AMPK activity. This uses naive AMPK that is activated during the assay with MK-8722
Type: functional
Design: scale not given: direction of the effect not stated beside the values
Details: 30 µM

SMILES | Percent Effect
COc1coc(CN2CCCC3(CCC(=O)N(C4CC4)C3)C2)cc1=O (centres undefined) | -2.13%
CSC1(CNC(=O)N(C)Cc2sccc2C)CCOCC1 | -7.94%
Cn1cc(-c2cc(C(=O)N3CCOCC3)c3ccc(F)cc3n2)cn1 | 18.9%
NC(=O)C1CCCN(Cc2ccc(C(=O)Nc3cnns3)cc2)C1 (centres undefined) | 5.32%
CCCS(=O)(=O)N1CCCN(CCCOC)CC1 | 11.7%
Cc1cc(N(C)CC2COc3ccccc3O2)nc(N)n1 (centres undefined) | 2.34%
CC(=O)c1ccc(-c2cnn(CC(=O)Nc3ccnn3C)c2)nc1 | 6.15%
Cc1c(Br)cccc1C(=O)Nc1cc(C(N)=O)n(C)c1 | 3.87%
COC(=O)c1ccoc1CN(C1CC1)C1CCS(=O)(=O)C1 (centres undefined) | 7.17%
COc1nc2c(cc1C(=O)NC(C)Cc1cc(C)n[nH]1)CCC2 (centres undefined) | -15.8%
Cc1nnc(SCCCNc2cc(C3CC3)ncn2)s1 | 15.2%
Cc1ccc(C(=O)NC2CCCN(S(C)(=O)=O)C2)c(=O)[nH]1 (centres undefined) | -0.668%
CCc1cc(N2CCC(NCCc3nc(C)c(C)s3)CC2)nc(C)n1 | 4.15%
CN(C)CCC1CCN(c2cc(N3CCCC3CO)ncn2)CC1 (centres undefined) | -6.25%
CC(C)[C@@H]1CN(C(=O)CN(C)Cc2ccc(F)cc2)C[C@H]1C(=O)O | 0.85%
COCCN(CC(F)F)c1cc(COC)nc2ncnn12 | 0.272%
CN(Cc1ccc(F)cc1)Cc1cc2c(cc1Br)OCCO2 | -2.13%
Cc1nccn1[C@@H]1CC[C@@H](N(C)S(=O)(=O)c2ccc(F)cc2)[C@H]1O | 27.2%
FC(F)(F)c1cccc(OC2CCN(Cc3ccccn3)CC2)c1 | 2.09%
O=C(NCCc1cc(N2CCOCC2)nc(NC2CC2)n1)C1CC1 | 23.1%

SMILES | Percent Effect
CNC(=O)NC(=O)CN1CCc2c(Br)ccc(F)c2C1 | 5.32%
O=C(CCn1cccn1)N1CCC(c2nnc(-c3ccsc3)o2)CC1 | 4.17%
OCc1cccc(OCc2ccon2)c1 | 4.35%
CCCn1cc(-c2cc(C(=O)N(C)C)c3ccc(OC)cc3n2)cn1 | 8.93%
COCCNC(=O)N1CCN(c2cc(F)ccc2F)CC1 | 7.95%
Cc1ccccc1Cc1nc(CSc2nnc(N)n2C2CC2)no1 | 7.43%
Cc1nsc(C(=O)NCCc2ccc(S(N)(=O)=O)cc2)n1 | 2.83%
CC(C)(C)C(=O)NCCc1cc(N2CCOCC2)nc(NC2CC2)n1 | 17.4%
CC(C)c1nc(CN(C)C(=O)C(O)c2ccc(Cl)cc2)cs1 (centres undefined) | -2.36%
COc1ccc(OCCNC(=O)CN(C)Cc2nnc(C)n2C)cc1 | 7.86%
CC(C)c1ccc(CC(=O)N2CCCC3(CN(C)C(=O)O3)C2)cc1 (centres undefined) | 15%
Cc1ccc(-c2nnn(CCN3C(=O)CCC3=O)n2)cc1 | -8.21%
O=C(CN1CC(c2nc(-c3ccco3)no2)C1)NCCc1ccccc1 | -5%
O=C(NCC1CCOC1)c1cc(-c2cccc(Cl)c2)[nH]n1 (centres undefined) | 7.17%
c1ccc(N2CCC(OCC3CCCCO3)CC2)nc1 (centres undefined) | 6.76%
CC(CNC(=O)CCCn1cncn1)N1CCc2ccccc2C1 (centres undefined) | 14.6%
Cc1ccc(-c2cn(C3CCN(C(=O)[C@H]4CCCO4)CC3)nn2)cc1 | -0.746%
CC(C)(C)NC(=O)C1CCCCN1Cc1nccn1CC(F)(F)F (centres undefined) | -2.34%
CC(=O)N1CCC(NC(=O)CN2CCCc3c(C)ccc(F)c32)CC1 | 5.92%
